# According to PMC11062922 (Nature Chemical Biology, 2023):
# Read-outs that look alike come from different tables or passages of the source.
# Assays:
# PRKD2 = details: read-out: apparent Kd, n = 1
# PRKD3 = details: read-out: apparent Kd, n = 1
substance,measurement,setting,value
Lestaurtinib,potency estimated from few doses,"PRKD2; compound concentrations:100 nM and 1000 nM (sheet 'Lestaurtinib' of Supplementary Table 1),run:Lestaurtinib_02741_R1,Plate:MR023",38.5 nM
same,potency estimated from few doses,"PRKD2; compound concentrations:100 nM and 1000 nM (sheet 'Lestaurtinib' of Supplementary Table 1),run:Lestaurtinib_02748_R1,Plate:MR024",45.6 nM
same,potency estimated from few doses,"PRKD2; compound concentrations:100 nM and 1000 nM (sheet 'Lestaurtinib' of Supplementary Table 1),run:Lestaurtinib_02748_R2,Plate:MR024",48.1 nM
same,potency estimated from few doses,"PRKD2; compound concentrations:100 nM and 1000 nM (sheet 'Lestaurtinib' of Supplementary Table 1),run:Lestaurtinib_02748_R3,Plate:MR024",45.9 nM
same,potency estimated from few doses,"PRKD2; compound concentrations:100 nM and 1000 nM (sheet 'Lestaurtinib' of Supplementary Table 1),run:Lestaurtinib_02752_R1,Plate:MR025",59.6 nM
same,potency estimated from few doses,"PRKD2; compound concentrations:100 nM and 1000 nM (sheet 'Lestaurtinib' of Supplementary Table 1),run:Lestaurtinib_02752_R2,Plate:MR025",58 nM
same,potency estimated from few doses,"PRKD2; compound concentrations:100 nM and 1000 nM (sheet 'Lestaurtinib' of Supplementary Table 1),run:Lestaurtinib_02752_R3,Plate:MR025",35.6 nM
same,potency estimated from few doses,"PRKD2; compound concentrations:100 nM and 1000 nM (sheet 'Lestaurtinib' of Supplementary Table 1),run:Lestaurtinib_02765_R1,Plate:MR026",39.1 nM
same,potency estimated from few doses,"PRKD2; compound concentrations:100 nM and 1000 nM (sheet 'Lestaurtinib' of Supplementary Table 1),run:Lestaurtinib_02765_R2,Plate:MR026",69.2 nM
same,potency estimated from few doses,"PRKD2; compound concentrations:100 nM and 1000 nM (sheet 'Lestaurtinib' of Supplementary Table 1),run:Lestaurtinib_02765_R3,Plate:MR026",67.9 nM
same,potency estimated from few doses,"PRKD2; compound concentrations:100 nM and 1000 nM (sheet 'Lestaurtinib' of Supplementary Table 1),run:Lestaurtinib_02766_R1,Plate:MR027",45.5 nM
same,potency estimated from few doses,"PRKD2; compound concentrations:100 nM and 1000 nM (sheet 'Lestaurtinib' of Supplementary Table 1),run:Lestaurtinib_02766_R2,Plate:MR027",40.9 nM
same,potency estimated from few doses,"PRKD2; compound concentrations:100 nM and 1000 nM (sheet 'Lestaurtinib' of Supplementary Table 1),run:Lestaurtinib_02768_R2,Plate:MR028",44 nM
same,potency estimated from few doses,"PRKD2; compound concentrations:100 nM and 1000 nM (sheet 'Lestaurtinib' of Supplementary Table 1),run:Lestaurtinib_02768_R3,Plate:MR028",41.6 nM
same,potency estimated from few doses,"PRKD2; compound concentrations:100 nM and 1000 nM (sheet 'Lestaurtinib' of Supplementary Table 1),run:Lestaurtinib_02795_R1,Plate:MR022",45 nM
same,potency estimated from few doses,"PRKD2; compound concentrations:100 nM and 1000 nM (sheet 'Lestaurtinib' of Supplementary Table 1),run:Lestaurtinib_02795_R2,Plate:MR022",37.3 nM
same,potency estimated from few doses,"PRKD2; compound concentrations:100 nM and 1000 nM (sheet 'Lestaurtinib' of Supplementary Table 1),run:Lestaurtinib_02802_R2,Plate:MR029",43.6 nM
same,potency estimated from few doses,"PRKD2; compound concentrations:100 nM and 1000 nM (sheet 'Lestaurtinib' of Supplementary Table 1),run:Lestaurtinib_02802_R3,Plate:MR029",32.9 nM
same,potency estimated from few doses,"PRKD2; compound concentrations:100 nM and 1000 nM (sheet 'Lestaurtinib' of Supplementary Table 1),run:Lestaurtinib_02896_R1,Plate:MR030",43 nM
same,potency estimated from few doses,"PRKD2; compound concentrations:100 nM and 1000 nM (sheet 'Lestaurtinib' of Supplementary Table 1),run:Lestaurtinib_02896_R2,Plate:MR030",50.1 nM
same,potency estimated from few doses,"PRKD2; compound concentrations:100 nM and 1000 nM (sheet 'Lestaurtinib' of Supplementary Table 1),run:Lestaurtinib_02896_R3,Plate:MR030",40.6 nM
same,potency estimated from few doses,"PRKD2; compound concentrations:100 nM and 1000 nM (sheet 'Lestaurtinib' of Supplementary Table 1),run:Lestaurtinib_03172_R1,Plate:MR031",29.7 nM
same,potency estimated from few doses,"PRKD2; compound concentrations:100 nM and 1000 nM (sheet 'Lestaurtinib' of Supplementary Table 1),run:Lestaurtinib_03172_R2,Plate:MR031",36 nM
same,potency estimated from few doses,"PRKD2; compound concentrations:100 nM and 1000 nM (sheet 'Lestaurtinib' of Supplementary Table 1),run:Lestaurtinib_03172_R3,Plate:MR031",44.1 nM
same,potency estimated from few doses,"PRKD2; compound concentrations:100 nM and 1000 nM (sheet 'Lestaurtinib' of Supplementary Table 1),run:Lestaurtinib_03252_R1,Plate:MR032",27.4 nM
same,potency estimated from few doses,"PRKD2; compound concentrations:100 nM and 1000 nM (sheet 'Lestaurtinib' of Supplementary Table 1),run:Lestaurtinib_03252_R2,Plate:MR032",32.1 nM
same,potency estimated from few doses,"PRKD2; compound concentrations:100 nM and 1000 nM (sheet 'Lestaurtinib' of Supplementary Table 1),run:Lestaurtinib_03260_R1,Plate:MR033",52.3 nM
same,potency estimated from few doses,"PRKD3; compound concentrations:100 nM and 1000 nM (sheet 'Lestaurtinib' of Supplementary Table 1),run:Lestaurtinib_02339_R1,Plate:MR001",98.8 nM
same,potency estimated from few doses,"PRKD3; compound concentrations:100 nM and 1000 nM (sheet 'Lestaurtinib' of Supplementary Table 1),run:Lestaurtinib_02339_R2,Plate:MR001",98.8 nM
same,potency estimated from few doses,"PRKD3; compound concentrations:100 nM and 1000 nM (sheet 'Lestaurtinib' of Supplementary Table 1),run:Lestaurtinib_02364_R1,Plate:MR002",97.6 nM
same,potency estimated from few doses,"PRKD3; compound concentrations:100 nM and 1000 nM (sheet 'Lestaurtinib' of Supplementary Table 1),run:Lestaurtinib_02364_R3,Plate:MR002",93.5 nM
same,potency estimated from few doses,"PRKD3; compound concentrations:100 nM and 1000 nM (sheet 'Lestaurtinib' of Supplementary Table 1),run:Lestaurtinib_02367_R1,Plate:MR003",45.3 nM
same,potency estimated from few doses,"PRKD3; compound concentrations:100 nM and 1000 nM (sheet 'Lestaurtinib' of Supplementary Table 1),run:Lestaurtinib_02367_R2,Plate:MR003",62.3 nM
same,potency estimated from few doses,"PRKD3; compound concentrations:100 nM and 1000 nM (sheet 'Lestaurtinib' of Supplementary Table 1),run:Lestaurtinib_02367_R3,Plate:MR003",63.6 nM
same,potency estimated from few doses,"PRKD3; compound concentrations:100 nM and 1000 nM (sheet 'Lestaurtinib' of Supplementary Table 1),run:Lestaurtinib_02381_R2,Plate:MR004",59.1 nM
same,potency estimated from few doses,"PRKD3; compound concentrations:100 nM and 1000 nM (sheet 'Lestaurtinib' of Supplementary Table 1),run:Lestaurtinib_02407_R1,Plate:MR005",98 nM
same,potency estimated from few doses,"PRKD3; compound concentrations:100 nM and 1000 nM (sheet 'Lestaurtinib' of Supplementary Table 1),run:Lestaurtinib_02407_R2,Plate:MR005",51.7 nM
same,potency estimated from few doses,"PRKD3; compound concentrations:100 nM and 1000 nM (sheet 'Lestaurtinib' of Supplementary Table 1),run:Lestaurtinib_02422_R1,Plate:MR006",76.7 nM
same,potency estimated from few doses,"PRKD3; compound concentrations:100 nM and 1000 nM (sheet 'Lestaurtinib' of Supplementary Table 1),run:Lestaurtinib_02422_R2,Plate:MR006",42 nM
same,potency estimated from few doses,"PRKD3; compound concentrations:100 nM and 1000 nM (sheet 'Lestaurtinib' of Supplementary Table 1),run:Lestaurtinib_02422_R3,Plate:MR006",81.8 nM
same,potency estimated from few doses,"PRKD3; compound concentrations:100 nM and 1000 nM (sheet 'Lestaurtinib' of Supplementary Table 1),run:Lestaurtinib_02437_R1,Plate:MR007",84 nM
same,potency estimated from few doses,"PRKD3; compound concentrations:100 nM and 1000 nM (sheet 'Lestaurtinib' of Supplementary Table 1),run:Lestaurtinib_02437_R3,Plate:MR007",5.38 nM
